A selection: hits, their analogues and other compounds. The true share with any hit is near 5%.
AHR activator – activators of human aryl hydrocarbon receptor | P35869 | AID 2796 | hit rate 2.5% among 320,000 | AHR-responsive luciferase reporter cells, luminescence | activation, % at 5 µM; in the data active = activation above about 47%;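 also: 0% = vehicle wells and 100% = reference agonist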
SENP6 inh – SENP6 protease inhibition; Q9GZR1; Recombinant SENP6 catalytic domain, aminoluciferin luminescence; inhibition, % at 10 µM; hit rate 1.8% among 330,000; AID 2599;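 active = inhibition above about 50% at the single tested dose, limit read from the data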;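 also: plate controls were DMSO wells with enzyme for no effect and DMSO wells lacking enzyme for full effect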
EBI2 antag – blocks human EBI2 receptor beta-arrestin signaling. EBI2 beta-arrestin recruitment, luminescence, 7a,25-OHC stimulated. P32249. hit rate 0.81% among 360,000. inhibition, % at 5 µM. AID 651636; in the data active = inhibition above about 38%;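 also: enzyme fragment complementation signal reports receptor beta-arrestin coupling in cells; 0% = agonist plus DMSO wells and 100% = wells without agonist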
Target sequence (P32249 whole entry, looked up, the tested form may be a part): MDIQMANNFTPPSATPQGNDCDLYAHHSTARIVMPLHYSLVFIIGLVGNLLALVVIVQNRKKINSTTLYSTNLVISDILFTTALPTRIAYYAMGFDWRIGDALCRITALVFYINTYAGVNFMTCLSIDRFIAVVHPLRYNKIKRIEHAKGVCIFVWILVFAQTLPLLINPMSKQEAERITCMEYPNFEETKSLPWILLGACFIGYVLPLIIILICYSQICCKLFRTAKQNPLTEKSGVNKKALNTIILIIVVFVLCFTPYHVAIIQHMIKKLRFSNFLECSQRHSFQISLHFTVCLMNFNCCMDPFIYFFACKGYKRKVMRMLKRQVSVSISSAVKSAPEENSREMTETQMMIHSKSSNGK
SENP7 inh – inhibitors of human SENP7 protease; AID 434973; inhibition, % at 5 µM; recombinant SENP7, Z-RLRGG-aminoluciferin luminescence, 40 min; Q9BQF6; hit rate 1.5% among 330,000;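 active = inhibition above about 50% at the single test dose, limit read from the data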;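 also: plate controls were DMSO with enzyme for no effect and no enzyme buffer wells for full effect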
SENP8 block-1 – blocks the human protease SENP8; purified SENP8, Z-RLRGG-aminoluciferin cleavage, luminescence; inhibition, % at 10 µM; hit rate 1.2% among 330,000; in the data active = inhibition above about 50%
Target sequence (Q96LD8 whole entry, looked up): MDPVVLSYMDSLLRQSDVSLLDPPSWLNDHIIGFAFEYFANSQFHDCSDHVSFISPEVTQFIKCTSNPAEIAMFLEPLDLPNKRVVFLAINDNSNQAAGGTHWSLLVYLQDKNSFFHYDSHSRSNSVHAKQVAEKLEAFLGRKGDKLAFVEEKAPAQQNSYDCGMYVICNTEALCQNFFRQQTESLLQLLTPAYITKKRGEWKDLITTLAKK
SENP8 block-2 – blocks human SENP8 cleavage of Nedd8 substrate. Q96LD8. recombinant SENP8, Nedd8 substrate fluorescence. inhibition, % at 20 µM. hit rate 0.64% among 360,000; in the data active = inhibition mostly above about 40%, no sharp cut-off; inactive = mostly below about 27%
SENP8 conf – human SENP8 inhibition, confirmed; shares compounds with SENP7 inh; Recombinant SENP8, Z-RLRGG-aminoluciferin luminescence, 60 min; inhibition, % at 12.5 µM; hit rate 40% among 6,200;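 active = mean inhibition across replicates above about 50%, limit read from the data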
SENP6 conf – confirmation of human SENP6 protease inhibitors. shares compounds with SENP7 inh. recombinant SENP6, Z-RLRGG-aminoluciferin luminescence. inhibition, % at 12.5 µM. hit rate 58% among 6,200. AID 488915
SENP7 confirm – human SENP7 inhibition, confirmed; inhibition, % at 12.5 µM; hit rate 69% among 6,200; recombinant SENP7, Z-RLRGG-aminoluciferin luminescence, 40 min; AID 488917; shares compounds with SENP7 inh
Casp3 SENP sel – inhibits human caspase-3 in SENP selectivity test; shares compounds with SENP7 inh; purified caspase-3, Z-DEVD-aminoluciferin luminescence, 60 min; inhibition, % at 12.5 µM; hit rate 60% among 6,200;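 active = mean inhibition above about 50%, limit read from the data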;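 also: plate controls were enzyme with DMSO for no effect and wells without caspase-3 for full effect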
Luc interf – counter-screen for SENP inhibitors: luminescence interference | shares compounds with SENP7 inh | Pre-incubated SENP8/Z-RLRGG-aminoluciferin, luciferase luminescence interference | inhibition, % at 12.5 µM | hit rate 39% among 6,200;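 active = mean inhibition above about 50% when retested at one dose, limit read from the data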;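 also: plate controls were DMSO wells with completed reaction for no effect and substrate without enzyme for full effect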
* = called active by the depositor; · = no result given.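 The calls were made as follows, unless noted: active = mean inhibition above about 50% in the one-dose retest (limit read from the data); inactive = the rest.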

SMILES	AHR activator	SENP6 inh	EBI2 antag	SENP7 inh	SENP8 block-1	SENP8 block-2	SENP8 conf	SENP6 conf	SENP7 confirm	Casp3 SENP sel	Luc interf
CCOc1c(OC(C)=O)ccc(/C=C/c2ccc3cccc(OC(C)=O)c3n2)c1[N+](=O)[O-]	10.2	-6.5	13.5	6.0	1.0	13.4	·	·	·	·	·
CC(=O)N1CCN(S(=O)(=O)c2cccc(C(=O)OCc3ccc(C(C)(C)C)cc3)c2)CC1	·	2.4	-4.3	2.3	-2.9	12.7	·	·	·	·	·
N#Cc1ccc(C(=O)Nc2nc3ccccc3[nH]2)cc1	-4.0	69.0*	-5.1	73.4*	50.3*	-32.6	2.1	40.2	70.6*	68.5*	-1.2
Fc1ccccc1CSc1nnc(-c2ccccc2)o1	0.9	53.7*	2.1	39.8	19.2	20.8	27.0	29.7	63.2*	24.0	22.7
O=C(COc1ccccc1)Nc1ccc(S(=O)(=O)N2CCCCCC2)cc1	-2.0	-6.7	29.1	3.3	0.7	13.3	·	·	·	·	·
NS(=O)(=O)c1c(Sc2ccccc2C(=O)O)ccc2ccccc12	20.7	93.6*	2.8	51.6*	-9.2	4.8	-4.4	0.2	-4.4	2.3	40.1
CC(=O)Oc1ccc2nc(/C=C/c3ccccc3)oc(=O)c2c1	0.5	36.2	8.4	72.4*	77.3*	-198.3	15.8	22.1	48.9	61.9*	52.0*
N/C(=N\OC(=O)c1cccs1)c1cccc(Br)c1	20.2	21.0	-0.9	87.5*	80.1*	6.7	87.3*	88.6*	99.1*	89.6*	82.0*
Cc1cccc(NS(=O)(=O)c2ccc(C)c(C(=O)NCc3ccccn3)c2)c1	·	-23.3	-10.4	7.5	-2.1	15.3	·	·	·	·	·
Cc1cc(C(=O)Nc2ccc(Cl)cc2)c(C)n1-c1ccccc1	-9.8	93.0*	-0.1	91.2*	89.2*	6.6	91.2*	97.6*	102.3*	88.5*	29.5
CCN(CC(=O)NCc1ccc(F)cc1)C(=O)/C=C/c1ccc(OC)c(S(=O)(=O)NC(C)C)c1	0.2	-2.1	-5.3	-5.5	-11.3	17.1	·	·	·	·	·
Cc1ccc([C@@H]2C[C@H]3CN(Cc4cccc(Cl)c4)C(=O)[C@]34CCCN24)o1	-3.2	63.7*	5.3	-4.6	3.9	1.1	-14.1	-11.2	-11.4	-5.9	-10.6
COc1ccc2[nH]c(C)cc(=O)c2c1	0.6	-16.7	-5.8	-6.7	-0.6	-199.4	·	·	·	·	·
Cc1cc(/C=C2\SC(=S)N(C)C2=O)c(C)n1-c1cccc(O)c1	-1.8	90.0*	22.9	59.9*	79.9*	16.0	4.7	25.7	27.1	7.5	13.4
Cc1nc2sc(-c3ccccc3)cc2c(=O)n1-n1cccc1	-7.8	62.4*	10.4	43.0	34.5	-12.2	6.9	17.1	42.6	32.0	2.3
Cc1ncc(CO)c(CO)c1OCC(O)CN1CCN(c2ccc(F)cc2)CC1 (configuration not stated)	·	·	-1.0	·	·	12.4	·	·	·	·	·
CCOC(=O)c1c(CN(C)C)n(C)c2c(O)c(N=NC(N)=O)c3ccc(Br)cc3c12	12.8	67.8*	4.9	10.0	34.3	79.2*	16.1	40.0	28.0	7.5	1.4
Cc1ccc(N2CC(NC(=O)C(=O)c3c(C)[nH]c4ccccc34)CC2=O)cc1C (configuration not stated)	3.3	1.5	-0.7	6.9	6.6	15.3	·	·	·	·	·
O=C(c1cnn(-c2nc3ccccc3s2)c1)c1ccccc1O	6.8	78.7*	15.3	82.3*	37.7	16.6	15.7	37.2	24.2	17.9	8.8
CC(C)COc1ccc(-c2nnc(-c3ccco3)o2)cc1	-7.4	94.2*	-10.2	94.2*	59.0*	-244.2	5.7	73.5*	62.5*	63.9*	48.1
COc1cccc(NC(=S)N(C)C2CCN(C)CC2)c1	-0.8	1.4	-4.1	1.9	-0.8	10.9	·	·	·	·	·
COc1ccc(NC(=O)c2cc(-c3ccc(F)cc3OC(C)C)n[nH]2)cn1	·	·	15.2	·	·	4.9	·	·	·	·	·
Cc1ccc(NC(=O)Nc2ccc3c(c2)nc(C)n3C)cc1C	-7.0	38.7	·	44.1	11.2	·	·	·	·	·	·
CCN1CCN(C2=C(NS(=O)(=O)c3ccc(Br)cc3)C(=O)c3ccccc3C2=O)CC1	1.0	63.7*	4.6	42.5	43.0	26.9	24.8	45.3	10.3	12.2	0.2
OC(c1cccc(Cl)c1)c1nc(-c2cccc3cccnc23)cs1 (configuration not stated)	·	·	-0.6	·	·	-76.0	·	·	·	·	·
SMILES	AHR activator	SENP6 inh	EBI2 antag	SENP7 inh	SENP8 block-1	SENP8 block-2	SENP8 conf	SENP6 conf	SENP7 confirm	Casp3 SENP sel	Luc interf
O=c1c2[nH]c3ccc(F)cc3c2ncn1CCCN1CCOCC1	14.4	-22.3	1.4	-7.0	-14.5	-64.8	·	·	·	·	·
COc1ccc(CONc2ncnc3nonc23)cc1[N+](=O)[O-]	6.1	70.1*	-0.4	46.2	55.3*	10.9	2.0	50.2*	83.2*	70.3*	62.3*
CC(Sc1nnc(CN2CCCC2)n1Cc1ccccc1)C(=O)Nc1ccc(F)c(F)c1F (configuration not stated)	·	·	10.6	·	·	18.1	·	·	·	·	·
Cc1ccc(NC(=O)C2CC(=O)N(C(C)C)C2)cc1C (configuration not stated)	4.3	2.6	1.1	6.2	4.4	8.9	·	·	·	·	·
O=C(NNc1ncccc1-n1cccc1)c1ccc(Cl)cc1	-0.5	-14.1	-8.2	-0.2	0.3	6.6	·	·	·	·	·
Cc1ccccc1OCCC(=O)N1CCN(S(=O)(=O)c2ccccc2F)CC1	-1.9	-21.7	25.0	1.4	-0.9	4.7	·	·	·	·	·
COc1cc(/C=N/Nc2nncc3ccccc23)cc(OC)c1OC	8.4	69.6*	-17.5	78.3*	58.8*	21.4	77.1*	75.4*	93.5*	81.5*	70.6*
Cc1ccc(C(=O)/C=C/Nc2cccc(O)c2)cc1	-1.7	93.0*	8.2	49.8	88.3*	-67.8	9.9	92.7*	100.1*	77.4*	77.6*
C=CCN1C(=O)CS/C1=N/c1nccs1	2.5	-11.1	-1.2	-7.1	-5.5	12.2	·	·	·	·	·
O=C(Nc1cccnc1)c1cc2c(ccc3ccccc32)o1	8.4	66.9*	8.5	82.1*	61.5*	-18.4	10.6	55.8*	55.6*	62.2*	5.7
Cc1cc(OCc2ccc(C(=O)n3cccn3)o2)ccc1Cl	2.6	50.3*	-9.1	31.3	40.5	12.2	19.4	37.6	29.0	17.5	26.7
CCOC(=O)[C@]12CCCC=C1N(Cc1ccco1)C(=O)[C@H](CC(=O)N1CCN(C(=O)c3ccco3)CC1)C2	·	·	-11.4	·	·	15.0	·	·	·	·	·
CC(C)Cc1ccc(-c2ccc3nccn3c2)cc1	·	·	-5.6	·	·	-169.0	·	·	·	·	·
O=C(Nc1ccsc1C(=O)O)c1ccc(Cl)cc1	35.8	93.6*	-0.4	88.1*	90.7*	1.8	94.9*	95.8*	101.3*	96.1*	94.9*
